{
  "source": "PubChem BioAssay AID720650",
  "about": "(Broad Institute, 2013)",
  "note": "A number with no mark means an inactive call. Active and inactive are the calls of the source. The rule behind the calls is not given here.",
  "data": [
    {"test": "C difficile toxins, biochemical counterscreen, UDPG substrate absence, confirmatory dose response (AID 720650)", "conditions": "series mostly up to 19.5 µM", "values": [
      {"smiles": "O=C(Nc1ccc2c(c1)OCCO2)c1cc2ccccc2o1", "AC50": "> 39 µM"},
      {"smiles": "Cc1ccc(NNC(=O)c2ccno2)cc1C", "AC50": "0.302 µM (active)"},
      {"smiles": "CCOc1ccc(S(=O)(=O)NCCC(=O)NCc2ccccn2)cc1", "AC50": "inactive"},
      {"smiles": "Cc1cccc(-n2nnc(C(=O)NCc3ccccc3Cl)c2N)c1", "AC50": "inactive"},
      {"smiles": "Cc1nc2[nH]c(=S)[nH]c2c(=O)[nH]1", "AC50": "> 39 µM"},
      {"smiles": "O=C(Nc1ccc(O)cc1)/C(=C\\c1cccs1)NC(=O)c1ccccc1", "AC50": "17.1 µM (active)"},
      {"smiles": "COc1ccc(C(O)(C(C)C)C(CN2CCOCC2)c2ccccc2)cc1", "note": "(centres undefined)", "AC50": "inactive"},
      {"smiles": "CC(=O)Nc1ccc(N(C(=O)c2ccco2)C(C(=O)NC2CCCC2)c2cccs2)cc1", "note": "(centres undefined)", "AC50": "inactive"},
      {"smiles": "C/C(=N\\Nc1cc(N2CCOCC2)ncn1)c1ccc(O)cc1", "AC50": "inactive"},
      {"smiles": "Cn1cc(S(=O)(=O)CC(=O)N2CCCc3ccccc32)c2ccccc21", "AC50": "inactive"},
      {"smiles": "O=C(CCn1cnc2ccccc21)N/N=C/c1ccc(O)cc1", "AC50": "12.2 µM (active)"},
      {"smiles": "O=C(Nc1ccc(N2CCOCC2)c(Cl)c1)c1ccc(Cl)cc1", "AC50": "12.3 µM (active)"},
      {"smiles": "Cc1cc(C(=O)CSc2nnnn2-c2ccccc2)c(C)n1-c1ccc2c(c1)OCO2", "AC50": "inactive"},
      {"smiles": "Cc1cc2c(cc1S(=O)(=O)N(C)c1ccccc1)NC(=O)CO2", "AC50": "inactive"},
      {"smiles": "COc1cc(/C=C/C(=O)OCC(=O)N(C)Cc2ccccc2)ccc1O", "AC50": "inactive"},
      {"smiles": "Cc1ccc(S(=O)(=O)Oc2cccc(/C=N/Nc3ccc(C(=O)O)cc3)c2)cc1", "AC50": "> 39 µM"},
      {"smiles": "COc1ccc(C2=NS(=O)(=O)N(C)C(C(=O)NCc3ccc4c(c3)OCO4)=C2)cc1", "AC50": "inactive"},
      {"smiles": "CC1CN=C(Nc2cccc(S(=O)(=O)N(C)C)c2)S1", "note": "(centres undefined)", "AC50": "inactive"},
      {"smiles": "CCc1ccc2oc(-c3cc(N)ccc3Cl)nc2c1", "AC50": "inactive"},
      {"smiles": "CNc1nc(C23CC4CC(CC(C4)C2)C3)cs1", "AC50": "inactive"},
      {"smiles": "Oc1ccc(/C=N/Nc2nc(N3CCCC3)nc(N3CCCC3)n2)cc1O", "AC50": "inactive"},
      {"smiles": "C/C(=N\\OCC(=O)Nc1nc2ccccc2s1)c1ccccc1", "AC50": "inactive"},
      {"smiles": "O=c1[nH]c(CN2CCOCC2)nc2cc(Cl)ccc12", "AC50": "inactive"},
      {"smiles": "CCCN1CCN(C(=O)C2CCN(S(=O)(=O)c3c(C)noc3/C=C/c3ccc(C)cc3)CC2)CC1", "AC50": "inactive"},
      {"smiles": "Cc1nn(C2CC(O)C(O)C(CO)O2)c(=O)[nH]c1=O", "note": "(centres undefined)", "AC50": "inactive"},
      {"smiles": "Cc1[nH]c(-c2ccc(F)cc2)cc1C(=O)N1CCN(c2ccccc2)CC1", "AC50": "inactive"},
      {"smiles": "Cc1ccc(C2=NS(=O)(=O)N(C)C(C(=O)NCc3cccs3)=C2)cc1", "AC50": "inactive"},
      {"smiles": "C=CCNS(=O)(=O)c1nc(C)c(Cl)c(C)c1C#N", "AC50": "inactive"},
      {"smiles": "COc1ccc(/C=C/c2onc(C)c2S(=O)(=O)N2CCC(C(=O)N3CCC(C)CC3)CC2)cc1", "AC50": "inactive"},
      {"smiles": "Cc1ccc(/C=C(\\C#N)C(=O)Nc2ccccn2)o1", "AC50": "inactive"},
      {"smiles": "COc1ccccc1-n1c(SCC(=O)O)nc2c(sc(=S)n2-c2ccc(Cl)c(C)c2)c1=O", "AC50": "> 39 µM"},
      {"smiles": "COc1ccc(Cl)cc1NC(=S)NC1CCCC1", "AC50": "inactive"},
      {"smiles": "COc1cc(-c2n[nH]c(=S)n2/N=C/c2cccn2C)cc(OC)c1OC", "AC50": "inactive"},
      {"smiles": "COC(=O)Cc1ccc(NC(=S)NCc2ccc(OC)cc2)cc1", "AC50": "inactive"},
      {"smiles": "Cn1c(=O)c2[nH]c(=S)n(Cc3ccccc3)c2n(C)c1=O", "AC50": "14.4 µM (active)"},
      {"smiles": "O=C(CSc1cccc2cccnc12)N/N=C/c1ccc(F)cc1", "AC50": "inactive"},
      {"smiles": "O=C(NCc1nnc2c(C(F)(F)F)cc(Cl)cn12)c1cccnc1", "AC50": "inactive"},
      {"smiles": "O=C(C[C@@H]1C[C@@H]2c3cc(NC(=O)c4ccc5c(c4)OCO5)ccc3O[C@@H]2[C@@H](CO)O1)NCc1cccc(F)c1", "AC50": "inactive"},
      {"smiles": "Cc1ccc(CNC(=O)Nc2cccc(C)c2)cc1", "AC50": "inactive"}
    ]}
  ]
}
